# Where two headings read alike, the source gives them in different places.
# What was measured:
# Set-up in all cases: species or system human, MV4-11 + K-562 + COLO205 + SK-N-BE2 + OVCAR-8
# [1] = tested on: CDC7; settings: read-out: apparent Kd, n = 1
# [2] = tested on: CDK5; settings: read-out: apparent Kd, n = 1
# [3] = tested on: NQO2; settings: read-out: apparent Kd, compound concentrations: 100 nM and 1000 nM (sheet 'Samples'), n = 1
# [4] = tested on: ICK; settings: read-out: apparent Kd, n = 1
# [5] = tested on: ATR; settings: read-out: apparent Kd, n = 1
# [6] = tested on: PIK3CA; settings: read-out: apparent Kd, compound concentrations: 100 nM and 1000 nM (sheet 'Samples'), n = 1
# [7] = tested on: IRAK4; settings: read-out: apparent Kd; compound concentrations:100 nM and 1000 nM (sheet 'Samples'); n = 1
# [8] = tested on: CDK6; settings: read-out: apparent Kd, n = 1
# [9] = tested on: JAK1; settings: read-out: apparent Kd, n = 1
# [10] = tested on: MAP4K1; settings: read-out: apparent Kd, n = 1
# [11] = tested on: T1, DJA1; settings: read-out: apparent Kd, compound concentrations: 100 nM and 1000 nM (sheet 'Samples'), n = 1
# T1 construct: gene DNAJA1
# [12] = tested on: AKT2; settings: read-out: apparent Kd, n = 1
# [13] = tested on: MAP2K1; settings: read-out: apparent Kd; compound concentrations:100 nM and 1000 nM (sheet 'Samples'); n = 1
# [14] = tested on: PRKCB; settings: read-out: apparent Kd, n = 1
# [15] = tested on: NLK; settings: read-out: apparent Kd; compound concentrations: 100 nM and 1000 nM (sheet 'Samples'), CATDS: 0.11088369265314001; n = 1
# [16] = tested on: JAK2; settings: read-out: apparent Kd; compound concentrations: 100 nM and 1000 nM (sheet 'Samples'), CATDS: 1.8350594186084E-2; n = 1
# [17] = compound concentrations:100 nM and 1000 nM (sheet 'Samples')
structure (smiles),measurement,setting,value
Cl.Nc1nc(-c2ccc3c(c2)C(=Cc2cc(Br)c(O)c(Br)c2)C(=O)N3)cs1 [GW407323A],potency estimated from few doses,"[1]; compound concentrations: 100 nM and 1000 nM (sheet 'Samples'), CATDS: 3.34335879912959E-2",0.903 µM
same,potency estimated from few doses,"[2]; compound concentrations: 100 nM and 1000 nM (sheet 'Samples'), CATDS: 3.2075067944878903E-2",1.06 µM
same,potency estimated from few doses,[3]; CATDS: 3.5438928095243502E-2,0.734 µM
Cc1cc(NC(=O)c2cccc(NC(=O)/C=C/CN(C)C)c2)ccc1Nc1nccc(-c2cccnc2)n1 [JNK-IN-7],potency estimated from few doses,[4]; [17],1.29 µM
O=C1N=C(NCc2ccccc2Br)S/C1=C\c1ccc2ncccc2c1 [RO4506918-000],potency estimated from few doses,[3]; CATDS: 7.7702899171443504E-2,1.48 µM
NS(=O)(=O)c1ccc(N/N=C2\C(=O)Nc3ccc(-c4cnco4)cc32)cc1 [GW276655_KCGS],potency estimated from few doses,[4]; [17],1.77 µM
CCC(CC)(CC)n1cnc2c(N)ncnc21 [SKF-97620],potency estimated from few doses,"[5]; compound concentrations: 100 nM and 1000 nM (sheet 'Samples'), CATDS: 4.3166992032332097E-2",0.432 µM
same,potency estimated from few doses,[6]; CATDS: 0.13947400940733601,0.0539 µM
O=C(Nc1n[nH]c2nc(-c3ccccc3O)ccc12)C1CC1 [SB-711880],potency estimated from few doses,[7],0.958 µM
COc1cc[nH]c1/C=C1\C(=O)Nc2ccc(F)c(C#C[C@@H](O)[C@@H](N)[C@@H](C)O)c21 [RO0283120-000],potency estimated from few doses,[2]; [17],1.07 µM
same,potency estimated from few doses,[8]; [17],1.14 µM
same,potency estimated from few doses,[9]; [17],0.468 µM
same,potency estimated from few doses,[10]; [17],1.06 µM
CN(C)c1ccc2c(c1)/C(=C/Nc1ccc(S(N)(=O)=O)cc1)C(=O)N2 [GW416469X],potency estimated from few doses,[11]; CATDS: 7.6568205350202298E-2,1.42 µM
same,potency estimated from few doses,[6]; CATDS: 0.16808925824439999,0.245 µM
COc1ccc(Nc2nccc(NCCNC(=O)Nc3cc(C)ccc3C)n2)cc1 [GSK1379899A],potency estimated from few doses,"[12]; compound concentrations: 100 nM and 1000 nM (sheet 'Samples'), CATDS: 3.9720416292935899E-2",2.19 µM
same,potency estimated from few doses,[11]; CATDS: 4.7532524958751397E-2,1.32 µM
same,potency estimated from few doses,[6]; CATDS: 0.114925337657843,0.25 µM
Cn1cc(C=C2C(=O)Nc3cccnc32)c2ccccc21 [GW441756X],potency estimated from few doses,"[9]; compound concentrations: 100 nM and 1000 nM (sheet 'Samples'), CATDS: 0.22655128290916701",1.25 µM
Nc1nccc(-c2ccc3c(N)n[nH]c3c2)n1 [GSK1034945A],potency estimated from few doses,[1]; [17],1.42 µM
same,potency estimated from few doses,[8]; [17],2.15 µM
Nc1nc(-c2ccc3c(N)n[nH]c3c2)cc(N2CCCC(NC(=O)c3ccccc3)C2)n1 (stereo not shown) [GSK2286775B],potency estimated from few doses,[12]; [17],1.37 µM
same,potency estimated from few doses,[8]; [17],1.51 µM
same,potency estimated from few doses,[13],1.83 µM
CNCC1CCn2c(c(C3=C(c4cn(C)c5ccccc45)C(=O)NC3=O)c3ccccc32)C1 (stereo not shown) [RO0318676-000],potency estimated from few doses,"[14]; compound concentrations: 100 nM and 1000 nM (sheet 'Samples'), CATDS: 0.17130797334845299",0.0289 µM
CN[C@H](C#Cc1c(F)ccc2c1/C(=C/c1[nH]ccc1OC)C(=O)N2)CO.Cl [RO0283049-001],potency estimated from few doses,"[8]; compound concentrations: 100 nM and 1000 nM (sheet 'Samples'), CATDS: 1.9484263699736298E-2",2.15 µM
same,potency estimated from few doses,"[9]; compound concentrations: 100 nM and 1000 nM (sheet 'Samples'), CATDS: 9.7447783313560105E-2",0.0497 µM
same,potency estimated from few doses,"[10]; compound concentrations: 100 nM and 1000 nM (sheet 'Samples'), CATDS: 2.1208459408743999E-2",1.46 µM
COc1cc[nH]c1/C=C1\C(=O)Nc2ccc([N+](=O)[O-])c(N3CC[C@@H](O)C3)c21 [RO0504985-000],potency estimated from few doses,"[2]; compound concentrations: 100 nM and 1000 nM (sheet 'Samples'), CATDS: 3.2036617578660199E-2",1.47 µM
same,potency estimated from few doses,"[4]; compound concentrations: 100 nM and 1000 nM (sheet 'Samples'), CATDS: 0.118189348894571",0.047 µM
same,potency estimated from few doses,"[9]; compound concentrations: 100 nM and 1000 nM (sheet 'Samples'), CATDS: 3.4351644402230902E-2",1.13 µM
CC(C)(CO)CNC(=O)c1ccc2c(c1)/C(=N/Nc1ccc(S(N)(=O)=O)cc1)C(=O)N2 [GW301784X],potency estimated from few doses,[4]; [17],1.68 µM
NS(=O)(=O)c1cccc(-c2ccc3c(NC(=O)C4CC4)n[nH]c3c2)c1 [SB-741905],potency estimated from few doses,[11]; CATDS: 0.110749292558391,1.78 µM
same,potency estimated from few doses,[15],1.78 µM
same,potency estimated from few doses,[6]; CATDS: 0.24789463028651901,0.301 µM
CCn1c(-c2nonc2N)nc2cncc(C(=O)N3CC[C@H](N)C3)c21.Cl [SB-772077-B],potency estimated from few doses,[14]; [17],0.752 µM
Cl.Cl.NCC(NC(=O)c1cc(-c2ccnc3[nH]ccc23)cs1)c1ccccc1.NCC(NC(=O)c1cc(-c2ccnc3[nH]ccc23)cs1)c1ccccc1 (stereo not shown) [GSK1229959A],potency estimated from few doses,[16],1.23 µM
NS(=O)(=O)c1ccc(NC=C2C(=O)Nc3ccc4ncsc4c32)cc1 [GW589933X],potency estimated from few doses,"[1]; compound concentrations: 100 nM and 1000 nM (sheet 'Samples'), CATDS: 1.6133442669584601E-2",2.2 µM
same,potency estimated from few doses,"[2]; compound concentrations: 100 nM and 1000 nM (sheet 'Samples'), CATDS: 3.21718775388454E-2",0.288 µM
same,potency estimated from few doses,"[8]; compound concentrations: 100 nM and 1000 nM (sheet 'Samples'), CATDS: 2.1682770776227499E-2",0.765 µM
same,potency estimated from few doses,"[4]; compound concentrations: 100 nM and 1000 nM (sheet 'Samples'), CATDS: 1.95269690039667E-2",1.05 µM
same,potency estimated from few doses,"[10]; compound concentrations: 100 nM and 1000 nM (sheet 'Samples'), CATDS: 1.8829734427402701E-2",1.19 µM
COc1cc[nH]c1/C=C1\C(=O)Nc2ccc(F)c(I)c21 [RO0281567-000],potency estimated from few doses,[3]; CATDS: 0.103820399985183,1.83 µM
NS(=O)(=O)c1ccc(N/C=C2\C(=O)Nc3ccc4ncsc4c32)cc1 [GW297361X],potency estimated from few doses,"[1]; compound concentrations: 100 nM and 1000 nM (sheet 'Samples'), CATDS: 3.3579769325783403E-2",1.33 µM
same,potency estimated from few doses,"[2]; compound concentrations: 100 nM and 1000 nM (sheet 'Samples'), CATDS: 4.1634678032953398E-2",0.772 µM
same,potency estimated from few doses,"[8]; compound concentrations: 100 nM and 1000 nM (sheet 'Samples'), CATDS: 3.48419374837717E-2",1.2 µM
CCn1c(-c2nonc2N)nc2cncc(Br)c21 [SB-738004],potency estimated from few doses,[1]; [17],0.655 µM
same,potency estimated from few doses,[14]; [17],1.35 µM
Cn1cc(C2=C(c3c(S(C)=O)n(C)c4ccccc34)C(=O)NC2=O)c2ccccc21 (stereo not shown) [RO0317379-000],potency estimated from few doses,[3]; CATDS: 0.10247036288978301,1.82 µM
Cc1occc1-c1nc(N)c(OC[C@@H](N)Cc2c[nH]c3ccccc23)cc1-c1cc2c(C)n[nH]c2cn1 [GSK1660450B],potency estimated from few doses,[14]; [17],0.126 µM
Cc1cccc(-c2cc(-c3c[nH]nc3-c3ccccn3)ccn2)c1 [GW679395X],potency estimated from few doses,[12]; [17],2.34 µM
same,potency estimated from few doses,[5]; [17],0.784 µM

# Source: article PMC11062922 (Nature Chemical Biology, 2023)
